This is a sample that favours compounds with a hit; in the whole collection about 9.3% have one here.
ELG1 repair inh = blocks ELG1-dependent DNA repair in HEK293T cells; actives 2.3% (n = 330,000); HEK293T ELG1-luciferase reporter, luminescence, 16 h; DNA damage induced by 5-fluorouridine; Potency, µM (highest dose often 46.1 µM), inactives show at the top dose activity change, negative = inhibition, hits mostly inhibitors; AID 504467; further: on the % scale 0 is the no-effect control and ±100 the full control effect; nearly all actives have a fitted effect of over 55% in size
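Reporter activity after DNA damage by 5-fluorouridine is monitored. Compound-treated cells incubate 16 hr at 37 °C, then ONE-Glo is added for 30 min before luminescence reading.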
SMN2 splice enh = SMN2 splice variant enhancement; Potency, µM (doses to about 46.1 µM), without a hit: top-dose activity change, positive = activation, actives largely listed as activators; HEK293 SMN2-luciferase splicing reporter, luminescence, 30-36 h; actives 2.8% (n = 210,000); AID 1458; further: % of control where 0% means no effect; nearly all actives have a fitted effect of over 55% in size
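HEK293 cells carry an SMN2 minigene-luciferase reporter in which exon 7 inclusion puts luciferase in frame. Cells were seeded at 2000 cells/well, attached for 10-12 hours, then exposed to compounds for 30-36 hours at 37C before ONE-Glo luminescence.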
ELG1 genotoxic = genotoxicity induction in ELG1-luciferase HEK293T cells; HEK293T ELG1-luciferase reporter, luminescence, 16 h; actives 1.3% (n = 330,000); Potency, µM (highest dose often 46 µM), for the others: at the top dose activity change, positive = activation, actives largely listed as activators; AID 504466; further: % of control where 0% means no effect; nearly all actives have a fitted effect of over 60% in size
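16 hr compound incubation (37 °C, 5% CO2) of HEK293T cells carrying luciferase-tagged ELG1; luciferase then measured by ONE-Glo luminescence after 30 min at RT.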
Rab9 prom act = activators of Rab9 promoter; Huh7 Rab9 promoter-luciferase reporter, luminescence, 24 h; actives 2.8% (n = 320,000); Potency, µM (highest dose often 9.22 µM), for the others: at the highest dose activation, negative = inhibition, usual class: activators; AID 485297; further: % of control where 0% means no effect; nearly all actives have a fitted effect of over 60% in size
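Cell-based reporter: Huh7 stable for Rab9 promoter-driven luciferase, plated in reduced-serum medium with 10% FBS at 1500 cells/well, compound-treated 24 h at 37 °C, luminescence read after 10 min reagent.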
FLuc modulator = counter-screen for miR-21 project: firefly luciferase inhibitors or activators. P08659. purified FLuc, Km substrates, luminescence inhibition. Potency, µM (doses to about 57.5 µM), without a hit: top-dose activity change, negative = inhibition, usual class: inhibitors. actives 6.9% (n = 360,000). AID 588342;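 further: plate controls were vehicle for no effect and reference inhibitor for full effect; nearly all actives have a fitted effect of over 55% in size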
Target sequence (P08659 whole entry, looked up): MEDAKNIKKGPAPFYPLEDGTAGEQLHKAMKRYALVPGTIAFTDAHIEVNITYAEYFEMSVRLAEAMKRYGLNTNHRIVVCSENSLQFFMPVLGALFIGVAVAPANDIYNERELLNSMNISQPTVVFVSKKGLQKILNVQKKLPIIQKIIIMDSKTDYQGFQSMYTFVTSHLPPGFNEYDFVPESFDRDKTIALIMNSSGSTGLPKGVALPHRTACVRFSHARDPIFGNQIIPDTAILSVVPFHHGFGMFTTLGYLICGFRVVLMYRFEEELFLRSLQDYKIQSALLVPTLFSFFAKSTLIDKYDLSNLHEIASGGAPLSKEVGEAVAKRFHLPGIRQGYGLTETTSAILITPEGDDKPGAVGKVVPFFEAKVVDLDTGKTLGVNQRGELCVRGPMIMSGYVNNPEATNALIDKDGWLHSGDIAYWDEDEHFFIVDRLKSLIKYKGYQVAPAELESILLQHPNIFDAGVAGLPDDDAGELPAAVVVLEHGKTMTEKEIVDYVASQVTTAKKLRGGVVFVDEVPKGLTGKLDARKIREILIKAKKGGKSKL
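Biochemical qHTS of compounds, final roughly 60 µM downward over six points, against 10 nM purified firefly luciferase using Km concentrations of substrates (10 uM D-luciferin, 10 uM ATP) in Tris acetate pH 7.5 buffer; luminescence output.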
NPC1 promoter act = activators of NPC1 promoter | AID 485313 | Potency, µM (series often up to 9.22 µM), for the others: top-dose activation, actives largely listed as activators | actives 2.4% (n = 320,000) | Huh7 NPC1 promoter luciferase reporter, 24 h; further: % of control where 0% means no effect; nearly all actives have a fitted effect of over 60% in size
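In 1536-well qHTS, Huh7 cells harboring an NPC1 promoter–luciferase construct received compound for 24 h; activation was quantified by luminescence following luciferase reagent addition.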
* = called active by the depositor; ? = inconclusive; nt = no result given; [ ] = remark or other dose. The call rests on the fitted dose curve; in most records, active means well fitted curve in the direction sought with a large enough effect; inconclusive means small, poorly fitted or top-dose-only effect, or another doubt; inactive means no such curve, though single readings can be large; an effect the other way counts as inactive or inconclusive. Potency means the concentration at half of the fitted maximal effect.

SMILES	ELG1 repair inh	SMN2 splice enh	ELG1 genotoxic	Rab9 prom act	FLuc modulator	NPC1 promoter act
CCCCCCc1ccc(-c2ncc(N)cn2)cc1	?	11µM*	?	?	12µM*	17%
COCCn1c(-c2cc(OC)c(OC)c(OC)c2)nc2oc3ccccc3c(=O)c2c1=O	-13%	14µM*	-9%	2%	0%	-1%
c1ccc(Nc2nnc(-c3cccnc3)s2)cc1	?	nt	?	0.4µM*	1.7µM*	1µM*
O=C(Nc1ccc2c(c1)OCO2)Nc1ccccn1	?	nt	?	0.89µM*	12µM*	2.8µM*
C[C@@H]1CN(C(=O)c2nc3ccc(Cl)cn3c2CN[C@H]2CCCCNC2=O)C[C@H](C)O1	5%	nt	-1%	-7%	1%	-15%
Cc1ccc(NC(=O)NCc2ccccn2)cc1	?	-3%	?	7%	-16%	13%
CC(Cc1cccs1)NC(=S)Nc1ccc(Cl)c(Cl)c1 (centres undefined)	14%	0%	-2%	-2%	?	-3%
O=C(Nc1ccc2nccnc2c1)c1cnccn1	?	0%	?	?	?	?
CCc1ccccc1NC(=O)NCc1ccc2c(c1)CCN2C(=O)c1ccccc1	nt	nt	nt	nt	-7%	nt
c1ccc(CNc2ncnc3sc4c(c23)CCC4)nc1	?	nt	0%	1%	-5%	0%
Cn1cccc1/C=N/n1c(-c2ccc(C(C)(C)C)cc2)n[nH]c1=S	?	-18%	-1%	-5%	21µM*	-1%
COCCn1c(C)cc(C(=O)COC(=O)c2ccc(NC(=O)CC#N)cc2)c1C	?	11µM*	?	2.2µM*	11µM*	2.8µM*
CCc1ccc(N=C2NC(=O)/C(=C/c3ccc(OCC(=O)O)c(OC)c3)S2)cc1	3%	nt	-1%	0%	?	-1%
COc1cccc(-c2nn(-c3ccc(C)cc3)cc2C(=O)N2CCN(C3CCS(=O)(=O)C3)CC2)c1 (centres undefined)	?	nt	-2%	1%	15µM*	5%
COC(=O)c1[nH]c2cc(C)ccc2c1NC(=O)CN1CCc2cc(OC)c(OC)cc2C1	15µM*	-23%	-26%	1%	-2%	2%
COCCNC(=O)c1ccccc1-c1nc(-c2ccccc2OC)no1	-14%	-28%	2%	0%	?	?
COc1ccc2cc3c(N)nn(C(=O)c4cccc([N+](=O)[O-])c4)c3nc2c1	2.3µM*	-35%	-9%	6%	4%	12%
O=C(c1ccc(-c2nnc(-c3ccccc3)o2)cc1)N1CCCCCC1	?	nt	?	0.56µM*	4.8µM*	1.4µM*
Cc1cc(OCC(=O)N2CCOCC2)ccc1[N+](=O)[O-]	?	nt	?	2.8µM*	24µM*	3.2µM*
O=C(NC(=S)Nc1nc2ccccc2s1)c1ccco1	?	11µM*	?	?	1.5µM*	?
COc1ccc2nc(NC(=O)C3CCCN(S(=O)(=O)c4cccc5nsnc45)C3)sc2c1 (centres undefined)	12µM*	7%	-33%	-7%	1%	-1%
COc1ccc(C(=O)NCc2nnc(SCC(=O)Nc3nnc(C)s3)o2)cc1OC	12%	-7%	0%	0%	-7%	-2%
S=c1[nH]nc(COc2ccccc2)n1/N=C/c1cccc(Br)c1	6%	nt	0%	-5%	-1%	2%
COc1ccc(C2(C)NC(=O)N(CC(=O)Nc3ccc4ccccc4c3)C2=O)cc1OC (centres undefined)	?	nt	-7%	-1%	2%	-1%
O=C(Cn1c(=O)n(CCCCC(=O)NC2CCCC2)c(=O)c2ccccc21)NCCC1=CCCCC1	10%	4%	0%	2%	3%	0%
Nc1c(C(=O)Nc2ccc3c(c2)OCCO3)nnn1Cc1ccc(Cl)cc1	?	nt	?	0.89µM*	?	2.2µM*
CC(C)c1ccc(NC(=O)CN2C(=O)c3ccccc3S2(=O)=O)cc1	?	nt	1%	?	?	?

Assay outcomes as filed in PubChem BioAssay.
